TDP1 block = qHTS Assay for Inhibitors of Tyrosyl-DNA Phosphodiesterase (TDP1); Tyrosyl-DNA phosphodiesterase 1 (Homo sapiens), Q9NUW8; AID 485290, 2010; hit rate 0.28% among 350,000; recombinant TDP1, AlphaScreen DNA substrate cleavage; Potency, µM (titrated, usually from 130 µM), actives largely listed as inhibitors; also: nearly all actives have a fitted effect of over 40% in size
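Here, a 5' biotin and 3' phosphotyrosine-FITC DNA oligonucleotide reports Tdp1 activity: intact substrate bridges AlphaScreen beads, while cleavage leaves a 3' phosphate and drops signal. All incubations at room temperature.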
TDP1 cell noCPT = qHTS for Inhibitors of human tyrosyl-DNA phosphodiesterase 1 (TDP1): qHTS in cells in absence of CPT. DT40 Tdp1-/- hTDP1 cells, no CPT, ATP luminescence, 48 h. Potency, µM (series often up to 46.2 µM), usual class: inhibitors. hit rate 15% among 420,000. AID 686978, 2013; also: nearly all actives have a fitted effect of over 55% in size
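Stably hTDP1-transfected Tdp1-null chicken DT40 cells were treated with library compounds minus camptothecin and grown for at least 48 hr at 37 °C, after which cellular ATP was quantified by luminescence.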
CtBP-E1A blk = qHTS Assay for Inhibitors of the CtBP/E1A Interaction | CtBP / adenovirus E1A interaction (AlphaScreen) | AlphaScreen GST-E1A/His-CtBP binding, 1536-well; hits give low values | activity change, % (test concentration not listed) | hit rate 0.49% among 340,000; in the data active = activity change below about -65%; inconclusive = mostly about -30% to -63%
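In 5 uL wells, 23 nL compound meets equimolar GST-E1A and His-CtBP (5X stock 125 nM each) for 2 h, 37 °C. Beads (5X, 50 ug/mL) then 1 h, 37 °C, dark.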
DT40 TDP1 CPT = qHTS for Inhibitors of human tyrosyl-DNA phosphodiesterase 1 (TDP1): qHTS in cells in presence of CPT; hit rate 12% among 420,000; Potency, µM (highest dose often 46.2 µM), hits mostly inhibitors; chicken DT40 Tdp1-/-;hTDP1 cells + 20 nM CPT, ATP luminescence, 48 h; also: nearly all actives have a fitted effect of over 55% in size
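Cell growth measured by CellTiter-Glo luminescence after a minimum 48 h, 37 C compound exposure with 20 nM CPT in Tdp1-knockout DT40 cells stably expressing hTDP1, seeded 400/well; qHTS titration format.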
IL1B secr inh = qHTS for Inhibitors of Inflammasome Signaling: IL-1-beta AlphaLISA Primary Screen | THP-1 LPS/ATP IL-1B secretion, AlphaLISA, 16 h; hits give low values | activity change, % at 57.5 µM | hit rate 4.7% among 360,000 | AID 743279, 2014; in the data active = activity change below about -50%; inconclusive = mostly about -30% to -49%
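THP-1 cells pretreated 1 hr with compounds (up to 57.5 uM final), then stimulated with LPS (250 ng/mL final) plus ATP (1.25 mM final); secreted IL-1B measured by AlphaLISA after 16 hr, decreased signal indicating inhibition.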
Six1-Eya2 inh = qHTS Assay for Inhibitors of the Six1/Eya2 Interaction; Homeobox protein SIX1 (Homo sapiens) + Protein phosphatase EYA2 (Homo sapiens), …; AlphaScreen GST-Six1/His-Eya2 binding, biochemical; hits give low values; activity change, % (test concentration not listed); hit rate 0.56% among 360,000; in the data active = activity change below about -65%; inconclusive = mostly about -30% to -63%
Target sequence (O00167 whole entry, looked up): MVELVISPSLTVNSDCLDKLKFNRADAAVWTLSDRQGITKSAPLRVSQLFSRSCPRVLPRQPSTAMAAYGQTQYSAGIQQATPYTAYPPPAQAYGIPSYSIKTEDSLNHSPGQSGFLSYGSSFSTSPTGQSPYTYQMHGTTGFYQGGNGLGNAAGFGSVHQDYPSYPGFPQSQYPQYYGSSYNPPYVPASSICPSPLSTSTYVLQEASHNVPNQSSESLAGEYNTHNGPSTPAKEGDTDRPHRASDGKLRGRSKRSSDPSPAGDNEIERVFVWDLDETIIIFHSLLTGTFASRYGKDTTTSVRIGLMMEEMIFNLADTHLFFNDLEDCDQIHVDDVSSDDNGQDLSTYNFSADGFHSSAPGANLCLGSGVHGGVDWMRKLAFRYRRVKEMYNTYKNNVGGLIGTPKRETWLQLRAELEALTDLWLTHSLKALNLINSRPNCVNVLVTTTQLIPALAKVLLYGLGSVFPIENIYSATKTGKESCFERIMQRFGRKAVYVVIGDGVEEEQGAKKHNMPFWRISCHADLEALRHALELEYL
Target sequence (Q15475 whole entry, looked up): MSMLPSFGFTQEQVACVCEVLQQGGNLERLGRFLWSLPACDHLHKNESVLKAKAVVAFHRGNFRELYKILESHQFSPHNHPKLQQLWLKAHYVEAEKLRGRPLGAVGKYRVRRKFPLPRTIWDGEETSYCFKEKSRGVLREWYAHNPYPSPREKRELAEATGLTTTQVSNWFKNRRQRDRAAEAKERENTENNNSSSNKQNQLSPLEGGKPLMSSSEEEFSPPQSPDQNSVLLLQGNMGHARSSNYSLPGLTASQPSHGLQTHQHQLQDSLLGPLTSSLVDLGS
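GST-Six1 + His-Eya2 (5X stock: 250/500 nM); Tris pH 8.0, 300 mM NaCl, 0.05% BSA, 0.02% Tween 20; GSH donor/Ni acceptor beads; 1 h 37 °C dark; AlphaScreen readout.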
A number is an active result; n = inactive; u = inconclusive; x = not tested or not shown; ! = not confirmed by another sample. Compounds with a hit are over-represented: about 18% of the library has one in this group of screens. Unless noted, calls follow the shape of the dose curve; as a rule, active = well fitted curve in the direction sought with a large enough effect; inconclusive = small, poorly fitted or top-dose-only effect, or another doubt; inactive = no such curve, though single readings can be large; an effect the other way counts as inactive or inconclusive.

SMILES	TDP1 block	TDP1 cell noCPT	CtBP-E1A blk	DT40 TDP1 CPT	IL1B secr inh	Six1-Eya2 inh
COc1ccc(-c2c(O)c3cc(O)cc(O)c3oc2=O)cc1	n	x	x	x	x	x
COc1ccc(NC(=O)c2c(NCc3ccc(C)o3)sc3c2CCC(C)C3)cc1 (stereo not given)	n	9.2µM	x	23µM	x	x
Cc1cc(C)c(COCc2cc(/C=N/O)c(C)cc2C)cc1/C=N/O	n	u	n	u	-82.9	n
CCOC(=O)C1=C(C)NC(=O)NC1c1cccc(OC)c1OCc1ccccc1Cl (stereo not given)	n	u	n	8.2µM	n	n
COc1ccc(-c2nc(C(=O)Nc3ccc(C(C)=O)cc3)nn2-c2cccc(Cl)c2)cc1	n	u	x	u	x	x
COc1cc(OC)c(C(=O)NC2CCCc3ccccc32)cc1OC (stereo not given)	n	u	n	u	n	n
CC(C)(C)OC(=O)N1CCNc2ccccc2C1	n	n	n	n	n	n
O=[N+]([O-])c1cc(C(F)(F)F)ccc1NCCNC(=S)Nc1ccc(Cl)cc1	n	18.4µM	n	29.1µM	-88.3	u
COCCCN1C(=O)c2ccc(C(=O)N3CCN(c4ccc(OC)cc4)CC3)cc2C1=O	n	n	n	n	n	n
CCC(NC(=O)c1cc(COc2ccc(F)cc2Cl)on1)c1ccncc1 (stereo not given)	n	23µM	n	23µM	u	n
CCOc1ccc(NCc2nc3ccccc3n2CCOc2ccccc2)cc1	n	u	n	u	-96	u
O=C(CN1C(=O)C2CCCCC2C1=O)Nc1nc(-c2ccccn2)cs1 (stereo not given)	n	10.3µM	-84.4	11.6µM	n	-84.4
C(=C\c1ccccc1)/CSc1nnc(-c2ccccc2)n1Cc1ccco1	n	4.61µM	n	5.17µM	n	n
CC(C)OC(=O)CSc1nnc(-c2cnccn2)n1-c1ccc(Cl)cc1	n	n	n	n	n	n
O=C1CN(C(=O)C2CCCC2)CCN1	n	u	n	n	n	n
CCOC(=O)c1c(C)[nH]c(C(=O)COC(=O)c2ccc(O)cc2O)c1C	n	u	n	u	n	n
CCOc1ccc2nnc(-c3ccc(Br)cc3)n2n1	n	14.6µM	n	u	n	n
CC(=O)c1cc(-c2ccc(F)cc2)n(CCC(=O)NC2CCCCC2)c1C	n	u	x	u	x	x
CC(C)(C)OC(=O)N1CCC(c2c(C(=O)Nc3ccc4c(c3)OCCO4)cnn2-c2ccccc2)CC1	n	18µM	x	23µM	x	x
Cn1c(=O)cc(SCC(=O)NCc2ccco2)c2ccccc21	n	u	n	u	n	n
Cc1cccc(CNc2nc(-c3ccc(C(=O)N(C)C)cc3)nc3ccccc23)c1	n	2.91µM	x	23.1µM	x	x
Cc1cc(Br)cc(Cl)c1OCC(=O)N1CCN(C(=O)c2ccco2)CC1	n	n	x	n	n	n
CC(C)Cc1ccc(CN2C(C(C)C)C(=O)N(Cc3cn(CCC4OCCO4)nn3)CCS2(=O)=O)cc1 (stereo not given)	x	18µM	n	u	-56	n
CC(C)Cn1c(C(C)NC(=O)Cc2ccccc2)nc2ccccc21 (stereo not given)	n	6.51µM	n	11.6µM	n	n
COc1ccc(C(=S)N2CCN(c3ccccc3Cl)CC2)cc1OC	n	16.4µM	x	u	n	n
SMILES	TDP1 block	TDP1 cell noCPT	CtBP-E1A blk	DT40 TDP1 CPT	IL1B secr inh	Six1-Eya2 inh
CCOc1ccc(N(CC(=O)Nc2ccc(F)cc2F)S(=O)(=O)c2c(C)[nH]c(=O)[nH]c2=O)cc1	n	n	x	n	x	x
COc1ccc(C(=O)Nc2ccc(S(=O)(=O)Nc3cc(C)nc(C)n3)cc2)c(OC)c1	n	23.1µM	n	20.6µM	n	n
O=C(c1ccc(C(F)(F)F)cc1)C1CCCN(C(=O)CCc2ccncc2)C1 (stereo not given)	n	6.5µM	n	8.2µM	n	n
C#CCN1N=C(c2ccc(C)cc2)CSC1=O	x	n	n	n	u	n
COC(=O)c1c(NC(NC(=O)C(C)C)C(Cl)(Cl)Cl)sc2c1CCC2 (stereo not given)	n	13µM	n	16µM	n	n
O=C(NCCC1=CCCCC1)c1ccc2c(c1)N(Cc1ccccc1)C(=O)c1ccccc1S2(=O)=O	n	u	x	u	x	x
Cc1cccc(-n2c(C)cc(C=C3C(=O)c4ccccc4C3=O)c2C)c1	n	13µM	n	u	-58	n
COc1ccc(Cc2c(-c3ccccc3)nc3cc(C)c(Br)c(C)n23)c(C)c1	x	u	n	u	n	n
Cc1ccc2cccc(NC(=S)NC(=O)c3ccccc3)c2n1	n	u	n	18µM	n	n
O=C(NCc1ccc(F)cc1)C1CCCN1S(=O)(=O)c1ccc(F)cc1 (stereo not given)	x	n	n	n	n	n
O=C(NC1CCCC1)c1cc2c(ccc3ccccc32)o1	n	21µM	n	u	n	n
COc1cc(C=C(C#N)c2ccc([N+](=O)[O-])cc2)ccc1O	x	u	n	u	n	n
CCOC(=O)c1nnn(CC(=O)NC(=O)Nc2ccccc2)c1C(=O)OCC	n	n	x	n	n	n
Cc1cc[n+](C)c2ccccc12	x	n	x	n	x	x
COC(=O)c1c(-c2cccc3ccccc23)csc1NC(=O)Cc1ccc(OC)c(OC)c1	n	12µM	n	26µM	u	n
C/C(Cn1nnc([N+](=O)[O-])n1)=N\NC(=O)c1ccncc1	n	21µM	n	16µM	n	n
Cc1csc2nc(COc3ccccc3NC(=O)c3ccccc3Cl)cc(=O)n12	n	3.7µM	x	4.6µM	x	x
COc1cc(/C=N/NC(=O)CCn2cnc(-c3ccccc3)c2-c2ccccc2)ccc1O	n	18µM	u	u	n	u
Clc1ccc2c(c1)C(C1=NCCN1)c1ccccc1CS2 (stereo not given)	n	5.8µM	n	6.51µM	n	n
Cc1cc(C)c(S(=O)(=O)N2CCCCC2)cc1N(C)S(=O)(=O)c1ccc(Cl)cc1	n	16µM	n	23µM	u	n
C[C@@H]1CCCCO[C@H](CN(C)C(=O)Nc2ccc(F)cc2)[C@@H](C)CN([C@H](C)CO)C(=O)c2cc(NC(=O)c3ccccc3)ccc2O1	x	u	n	u	n	n
